Measurements from PubChem BioAssay AID488852 (National Center for Advancing Translational Sciences (NCATS), 2010).
Active and inactive are the calls of the source. The call rests on the fitted dose curve; in most records, active means well fitted curve in the direction sought with a large enough effect; inconclusive means small, poorly fitted or top-dose-only effect, or another doubt; inactive means no such curve, though single readings can be large or run the other way.

molecular target: Lysosomal acid glucosylceramidase (Homo sapiens) (UniProt P04062); test: qHTS Assay for Inhibitors and Activators of N370S glucocerebrosidase as a Potential Chaperone Treatment of Gaucher Disease: Activity in N370S Spleen Homogenate Confirmation Using Alternate Substrate for Probe SAR; settings: N370S patient spleen homogenate, resorufin-glucoside fluorescence; series mostly up to 57.5 µM; activity change, negative = inhibition: at the top concentration
Text: NIH Chemical Genomics Center [NCGC] NIH Molecular Libraries Probe Production Centers Network [MLPCN] MLPCN Grant: MH086442-01 Assay Submitter (PI): Wei Zheng Glucocerebrosidase (GC) catalyzes the hydrolysis of beta-glucocerebroside to glucose and ceramide in lysosomes. Mutations in the glucocerebrosidase gene result in Gaucher disease, an autosomal recessive lysosomal storage disorder. Many of the mutations encountered in patients with Gaucher disease are missense alterations that may cause misfolding, decreased stability and/or mistrafficking of this lysosomal protein. […] These inhibitors include iminosugar analogs and three non-iminosugar inhibitors identified from a previous HTS of 62,000 compounds with the wild type recombinant enzyme. However, the enhancement of enzyme activity by the chaperone action of an enzyme inhibitor must be balanced against the direct inhibition of the enzyme. An enzyme activator could also function as a chaperone by binding to the enzyme and helping to correct its misfolding and mistrafficking. While activators for GC have not yet been identified, they may have better therapeutic potential than inhibitors. Therefore the discovery and development of chemical activators may provide a new strategy for the chaperone therapy. We have optimized a new assay using N370S mutant GC derived from the spleen of a Gaucher patient. […] In addition, the MLPCN compound library has expanded, which increases the chance of finding new and better probes. This confirmation assay tests for compound activity in spleen homogenate from a patient homozygous for the N370S mutation using an alternate resorufin-based substrate.
NCGC Assay Protocol Summary: This is a fluorogenic enzyme assay with resorufin-beta-D-glucopyranoside as the substrate and mutant N370S glucocerebrosidase from human spleen homogenate as the enzyme preparation. Upon the hydrolysis of this fluorogenic substrate, the resulting product, […] which can be detected by a standard fluorescence plate reader. Data were normalized to the controls for basal activity (without enzyme) and 100% activity (with enzyme). The AC50 values were determined from concentration-response data modeled with the standard Hill equation. Assay buffer: 50 mM citric acid (titrated with potassium phosphate to pH 5.0), 100 mM potassium chloride, 10 mM sodium chloride, 1 mM magnesium chloride, 0.01% Tween-20. 1536-well assay protocol: (1) Add 2 ul/well of spleen homogenate (27 ug final) (2) Add 23 nL compounds in DMSO solution. The final titration was 0.5 nM to 58 uM. (3) Add 2 ul of substrate (1 mM final) (4) Incubate at 37C for 40 min. (5) Add 2 ul stop solution (1M NaOH and 1M Glycine mixture, pH 10) (6) Detect the assay plate in a ViewLux plate reader (PerkinElmer) with Ex=365 nm and Em=440nm. Keywords: Glucocerebrosidase, beta-glucosidase, Gaucher Disease, pharmacological chaperone, chaperone therapy, high throughput screening, glucocerebrosidase inhibitor, MLSMR, MLSCN, NIH Roadmap, qHTS and NCGC

Chain of Lysosomal acid glucosylceramidase (Homo sapiens) (P04062 whole entry N409S): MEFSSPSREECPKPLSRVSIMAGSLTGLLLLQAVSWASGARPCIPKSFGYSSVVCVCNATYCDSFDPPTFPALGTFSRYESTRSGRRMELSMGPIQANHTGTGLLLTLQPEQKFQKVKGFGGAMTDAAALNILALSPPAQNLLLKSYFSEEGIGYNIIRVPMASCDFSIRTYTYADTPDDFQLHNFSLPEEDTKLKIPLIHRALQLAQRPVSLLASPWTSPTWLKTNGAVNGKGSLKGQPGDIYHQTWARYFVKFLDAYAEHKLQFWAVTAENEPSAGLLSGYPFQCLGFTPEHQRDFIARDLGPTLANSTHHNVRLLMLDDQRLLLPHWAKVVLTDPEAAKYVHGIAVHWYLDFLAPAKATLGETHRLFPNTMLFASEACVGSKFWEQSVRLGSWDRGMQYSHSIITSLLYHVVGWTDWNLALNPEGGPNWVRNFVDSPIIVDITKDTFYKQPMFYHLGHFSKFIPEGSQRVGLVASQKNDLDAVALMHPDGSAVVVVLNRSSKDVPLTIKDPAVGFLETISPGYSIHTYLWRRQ

Question: Which “activity change, negative = inhibition” value does the source give for `CC(=O)Nc1ccc(NC(=O)c2cnn3c(C)cc(C)nc23)cc1` here?
Answer: -24.9% (inactive)

Question: How did the “activity change, negative = inhibition” value turn out when `Cc1cc(C)n2ncc(C(=O)NCC(C)C)c2n1` was run?
Answer: -0.211% (inactive)

Question: With `Cc1cc(C)n2ncc(C(=O)Nc3ccc(Br)cc3)c2n1` as the molecule, how does the “activity change, negative = inhibition” value read?
Answer: 16.8% (inactive)

Question: Which “activity change, negative = inhibition” value does the source give for `Cc1cc(C)n2ncc(C(=O)Nc3ccc(C(C)(C)C)cc3)c2n1` here?
Answer: -0.21% (inactive)

Question: How did the “activity change, negative = inhibition” value turn out when `Cc1cc(C)n2ncc(C(=O)Nc3ccccc3)c2n1` was run?
Answer: -18.7% (inactive)

Question: Which “activity change, negative = inhibition” value does the source give for `CC(=O)Nc1ccccc1NC(=O)c1cnn2c(C)cc(C)nc12` here?
Answer: -23.8% (inactive)

Question: `Cc1cc(C)n2ncc(C(=O)NCc3ccccc3)c2n1` was tested. Which “activity change, negative = inhibition” value did it give?
Answer: -24.6% (inactive)

Question: With `Cc1cc(C)n2ncc(C(=O)Nc3ccc(C)c(C)c3)c2n1` as the molecule, how does the “activity change, negative = inhibition” value read?
Answer: 0.0219% (inactive)

Question: With `COc1ccc(NC(=O)c2cnn3c(C)cc(C)nc23)cc1OC` as the molecule, how does the “activity change, negative = inhibition” value read?
Answer: 0.0219% (inactive)

Question: Which “activity change, negative = inhibition” value does the source give for `Cc1cc(C)n2ncc(C(=O)Nc3ccncc3)c2n1` here?
Answer: 0.0344% (inactive)

Question: For `Cc1cc(C)n2ncc(C(=O)NC(C)C)c2n1`, which “activity change, negative = inhibition” value is on record?
Answer: -22.2% (inactive)

Question: `Cc1cc(C)n2ncc(C(=O)Nc3ccc(C#N)cc3)c2n1` was tested. Which “activity change, negative = inhibition” value did it give?
Answer: -24.2% (inactive)

Question: How did the “activity change, negative = inhibition” value turn out when `CNC(=O)c1cnn2c(C)cc(C)nc12` was run?
Answer: -0.211% (inactive)

Question: For `Cc1cc(C)n2ncc(C(=O)Nc3cccc(C#N)c3)c2n1`, which “activity change, negative = inhibition” value is on record?
Answer: -0.211% [at 19 µM] (inactive)

Question: `Cc1cc(C)n2ncc(C(=O)Nc3ccc(C(F)(F)F)cc3)c2n1` was tested. Which “activity change, negative = inhibition” value did it give?
Answer: 23.7% (inactive)

Question: `Cc1cc(C)n2ncc(C(=O)NCc3ccco3)c2n1` was tested. Which “activity change, negative = inhibition” value did it give?
Answer: 0.0344% (inactive)

Question: With `COc1cc(NC(=O)c2cnn3c(C)cc(C)nc23)cc(OC)c1OC` as the molecule, how does the “activity change, negative = inhibition” value read?
Answer: 0.0219% (inactive)

Question: `Cc1cc(C)n2ncc(C(=O)Nc3ccccc3C)c2n1` was tested. Which “activity change, negative = inhibition” value did it give?
Answer: -15.4% (inactive)

Question: How did the “activity change, negative = inhibition” value turn out when `COc1ccc(NC(=O)c2cnn3c(C)cc(C)nc23)cc1Cl` was run?
Answer: -14.1% (inactive)

Question: For `Cc1cc(C)n2ncc(C(=O)Nc3ccc4c(c3)CCC4)c2n1`, which “activity change, negative = inhibition” value is on record?
Answer: -0.211% (inactive)

Question: How did the “activity change, negative = inhibition” value turn out when `COc1ccc(NC(=O)c2cnn3c(C)cc(C)nc23)cc1F` was run?
Answer: 22.7% (inactive)

Question: Which “activity change, negative = inhibition” value does the source give for `C#Cc1ccc(NC(=O)c2cnn3c(C)cc(C)nc23)cc1` here?
Answer: 20.9% (inactive)

Question: How did the “activity change, negative = inhibition” value turn out when `Cc1cc(C)n2ncc(C(=O)Nc3ccc4c(c3)OCO4)c2n1` was run?
Answer: 0.0219% (inactive)

Question: Which “activity change, negative = inhibition” value does the source give for `CCc1ccc(NC(=O)c2cnn3c(C)cc(C)nc23)cc1` here?
Answer: -0.211% (inactive)

Question: With `COc1ccc(NC(=O)c2cnn3c(C)cc(C)nc23)cc1` as the molecule, how does the “activity change, negative = inhibition” value read?
Answer: -0.21% (inactive)

Question: With `CC(=O)c1ccc(NC(=O)c2cnn3c(C)cc(C)nc23)cc1` as the molecule, how does the “activity change, negative = inhibition” value read?
Answer: 0.0219% (inactive)

Question: `O=C(Nc1cnn(Cc2ccc(F)cc2)c1)c1cnn2c(C(F)F)cc(-c3ccccc3)nc12` was tested. Which “activity change, negative = inhibition” value did it give?
Answer: 0.0344% (inactive)

Question: With `Cc1cc(C)n2ncc(C(=O)NC3CCCCC3)c2n1` as the molecule, how does the “activity change, negative = inhibition” value read?
Answer: -0.211% (inactive)

Question: `Cc1cc(C)n2ncc(C(=O)N3CCCC3)c2n1` was tested. Which “activity change, negative = inhibition” value did it give?
Answer: -0.211% (inactive)

Question: `Cc1cc(C)n2ncc(C(=O)Nc3cccc(C(F)(F)F)c3)c2n1` was tested. Which “activity change, negative = inhibition” value did it give?
Answer: 0.0219% (inactive)

Question: For `CC(=O)c1cccc(NC(=O)c2cnn3c(C)cc(C)nc23)c1`, which “activity change, negative = inhibition” value is on record?
Answer: 17.3% (inactive)

Question: How did the “activity change, negative = inhibition” value turn out when `Cc1ccc(NC(=O)c2cnn3c(C)cc(C)nc23)cc1` was run?
Answer: -0.21% (inactive)

Question: Which “activity change, negative = inhibition” value does the source give for `Cc1cccc(NC(=O)c2cnn3c(C)cc(C)nc23)c1` here?
Answer: -0.21% (inactive)

Question: Which outcome does the source give for `Cc1cc(C)n2ncc(C(=O)NC3CCC(C(C)(C)C)CC3)c2n1` (configuration not stated) here?
Answer: inactive

Question: For `Cc1cc(C)n2ncc(C(=O)Nc3ccc(S(C)(=O)=O)cc3)c2n1`, which “activity change, negative = inhibition” value is on record?
Answer: 0.0344% (inactive)

Question: With `Cc1cc(C)n2ncc(C(=O)Nc3ccc4c(c3)OCCO4)c2n1` as the molecule, how does the “activity change, negative = inhibition” value read?
Answer: 0.0219% (inactive)

Question: `Cc1ccc(NC(=O)c2cnn3c(C)cc(C)nc23)c(C)c1` was tested. Which “activity change, negative = inhibition” value did it give?
Answer: -0.21% (inactive)
